luminol inh ctr – counter-screen for Nox1 inhibitors: inhibitors of luminol chemiluminescence. HRP/luminol/H2O2 chemiluminescence counterscreen. inhibition, % at 6.7 µM. hit rate 0.4% among 16,000; also: reference of the scale not given here
NOTCH ag – agonists of NOTCH signaling. NOTCH signaling luciferase reporter cells, luminescence. AID 434982, 2010. activation, % at 2.5 µM. hit rate 0.4% among 15,000; in the data active = activation above about 2.2%
Nox1 inhibitor – inhibitors of human NADPH oxidase 1 (Nox1); Q9Y5S8; hit rate 0.81% among 16,000; inhibition, % at 6.7 µM; HT29 cells, luminol chemiluminescence ROS; AID 1792, 2009
Target sequence (Q9Y5S8 whole entry, looked up): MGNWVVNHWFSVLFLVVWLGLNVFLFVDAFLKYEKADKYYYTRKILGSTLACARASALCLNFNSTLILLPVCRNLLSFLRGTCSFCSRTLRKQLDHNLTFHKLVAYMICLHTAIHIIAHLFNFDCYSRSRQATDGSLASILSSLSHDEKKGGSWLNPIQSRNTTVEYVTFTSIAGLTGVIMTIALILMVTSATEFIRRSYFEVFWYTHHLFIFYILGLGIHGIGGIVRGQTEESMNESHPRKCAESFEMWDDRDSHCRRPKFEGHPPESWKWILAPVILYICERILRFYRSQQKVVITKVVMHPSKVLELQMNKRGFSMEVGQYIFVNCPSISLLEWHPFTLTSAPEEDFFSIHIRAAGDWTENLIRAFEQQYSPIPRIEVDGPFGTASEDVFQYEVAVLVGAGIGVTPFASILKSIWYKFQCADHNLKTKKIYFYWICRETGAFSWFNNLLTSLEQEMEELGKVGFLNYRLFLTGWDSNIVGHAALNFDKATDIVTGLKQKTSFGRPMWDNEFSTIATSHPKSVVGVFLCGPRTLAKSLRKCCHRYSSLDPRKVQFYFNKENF
* marks the source's active call; other numbers are inactive results. Only some compounds are listed: those with a hit (about 1.8% of all), similar ones and a draw of the others. Rule as the data show it, unless noted: active = inhibition above about 75%; inactive = the rest.

COc1cc(-c2nc(-c3ccccc3)c(-c3ccccc3)[nH]2)ccc1O was read as luminol inh ctr -15, NOTCH ag -1 and Nox1 inhibitor 101*.
Screening COc1ccc(C(C)=O)cc1CS/C(=N/S(=O)(=O)c1ccccc1)Nc1cccc(F)c1 returned luminol inh ctr -6, NOTCH ag -1 and Nox1 inhibitor -21.
Cc1cc(S(=O)(=O)NNc2ncnc3cc(C(C)(C)C)sc23)c(C)cc1Cl was read as luminol inh ctr -1, NOTCH ag 0 and Nox1 inhibitor 94*.
CC1(C)COC(c2ccccc2CO)=N1 was read as luminol inh ctr 3, NOTCH ag 0 and Nox1 inhibitor -26.
Screening O=C(CSc1ncccc1C(=O)O)Nc1cc(Cl)cc(Cl)c1 returned luminol inh ctr 3, NOTCH ag 0 and Nox1 inhibitor -17.
For Cc1cc(Sc2nnc(C(F)(F)F)n2C)c([N+](=O)[O-])cc1[N+](=O)[O-] the results were luminol inh ctr -3, NOTCH ag 0 and Nox1 inhibitor 19.
`Nc1nc(NCc2c(Cl)cccc2Oc2ccccc2)n[nH]1` gave luminol inh ctr -6, NOTCH ag 0 and Nox1 inhibitor 84*.
`CCOC(=O)NC(Nc1ccc(OC)cc1OC)(C(F)(F)F)C(F)(F)F` gave luminol inh ctr 3, NOTCH ag -1 and Nox1 inhibitor 54.
For O=[N+]([O-])c1ccc(-c2csc(-c3ccncc3)n2)cc1 the results were luminol inh ctr 5, NOTCH ag 0 and Nox1 inhibitor -28.
For COc1ccc(Cl)cc1NC(=O)Nc1ccc(N(C)C)cc1 the results were luminol inh ctr 1, NOTCH ag 1 and Nox1 inhibitor 99*.
`CCOC(=O)c1c(C)nc(C)c(C(=O)OCC)c1-c1ccc(O)c(OC)c1` gave luminol inh ctr 19, NOTCH ag 0 and Nox1 inhibitor 28.
Screening CNC(=S)N(C)NC(=S)Nc1ccc(OC)c(OC)c1 returned luminol inh ctr 31, NOTCH ag 0 and Nox1 inhibitor 84*.
For Oc1ccccc1N=CC=Nc1ccccc1O the results were luminol inh ctr 17, NOTCH ag 0 and Nox1 inhibitor 96*.
Screening O=C1CS/C(=C\C(=O)N2CCOCC2)N1 returned luminol inh ctr 78* and Nox1 inhibitor -6.
For Cc1cc(=O)n2c([nH]c3ccccc32)c1C#N the results were luminol inh ctr 85*, NOTCH ag 0 and Nox1 inhibitor 31.
`CCN(CC)c1ccc(NC(=O)c2c(F)cccc2F)c(N(CC)CC)n1` gave luminol inh ctr 4, NOTCH ag 0 and Nox1 inhibitor 94*.
Screening O=C(Nc1ccccc1NC(=O)c1c(F)cccc1F)c1c(F)cccc1F returned luminol inh ctr -6, NOTCH ag 0 and Nox1 inhibitor -1.
For CSc1ccc(C(=O)NC(=O)NCc2cccc(Cl)c2)s1 the results were luminol inh ctr 0 and Nox1 inhibitor -31.
`NC(=O)/C(CCCCC(=O)O)=N\O` gave luminol inh ctr -4, NOTCH ag 1 and Nox1 inhibitor -13.
For CC(=O)Oc1cccc(OC(C)=O)c1[N+](=O)[O-] the results were luminol inh ctr 2, NOTCH ag 0 and Nox1 inhibitor -45.
CCOc1c(N2CCN(c3c(OCC)c(=O)c3=O)CC2)c(=O)c1=O was read as luminol inh ctr 1, NOTCH ag 0 and Nox1 inhibitor -1.
For O=C(N/N=C/c1ccc(O)cc1)N/N=C/c1ccc(O)cc1 the results were luminol inh ctr -61, NOTCH ag 0 and Nox1 inhibitor 96*.
`COc1ccc(NC(=O)c2nccnc2C(=O)O)c(N2CCOCC2)n1` gave luminol inh ctr 1, NOTCH ag -1 and Nox1 inhibitor -20.
`ONC=NCc1ccccc1OC(F)(F)F` gave luminol inh ctr -2, NOTCH ag -1 and Nox1 inhibitor -9.
`CC(C)(C)c1cc2nc(C(F)(F)F)cc(NNC(=O)Nc3ccc(OC(F)(F)F)cc3)n2n1` gave luminol inh ctr 7, NOTCH ag 1 and Nox1 inhibitor 88*.
For CC(=N\Nc1c(Cl)cc(Cl)cc1Cl)/C(=N\O)C(=O)Nc1ccccc1 the results were luminol inh ctr 10, NOTCH ag 0 and Nox1 inhibitor -64.
For Cc1ccc(NC(=O)Nc2ccc(OCc3ccccc3)cc2)cc1NS(C)(=O)=O the results were luminol inh ctr -16 and Nox1 inhibitor 16.
`Cc1c(COC(=O)Nc2ccc(Cl)cc2Cl)sc2ccccc12` gave luminol inh ctr 2, NOTCH ag -1 and Nox1 inhibitor -78.
O=C(CCN1CCC(c2ccc(Cl)s2)=N1)c1ccc(Cl)s1 was read as luminol inh ctr -2, NOTCH ag 3.4* and Nox1 inhibitor -37.
For CCOC(=O)N/N=C/c1ccc(O)cc1 the results were luminol inh ctr -13, NOTCH ag 0 and Nox1 inhibitor -10.
Screening O=C1[C@H]2CCCC[C@H]2C(=O)N1OCc1ccccc1 returned luminol inh ctr 1, NOTCH ag 1 and Nox1 inhibitor -20.
Screening CCCCCc1ccc(C(=O)NNC(N)=S)cc1 returned luminol inh ctr 13, NOTCH ag 0 and Nox1 inhibitor 3.
Screening CN(C)/C=C/C(=O)c1cc(OCC(F)(F)F)ccc1OCC(F)(F)F returned luminol inh ctr -1, NOTCH ag 0 and Nox1 inhibitor -4.
`CCn1c(-c2cc(-c3ccccc3)sc2N)n[nH]c1=S` gave luminol inh ctr 6, NOTCH ag -1 and Nox1 inhibitor 98*.
`Cc1cc(-n2c(=S)[nH]c3sc(C)c(C)c3c2=O)n(-c2ccccc2)n1` gave luminol inh ctr 0, NOTCH ag 0 and Nox1 inhibitor -43.
Screening COc1cc(NC(C)=O)ccc1/C=N/NC(N)=S returned luminol inh ctr 14, NOTCH ag -1 and Nox1 inhibitor 2.
CC(C)Cc1ccc(C(C)C(=O)O/N=C(\N)c2cccs2)cc1 (centres undefined) was read as luminol inh ctr 1, NOTCH ag 0 and Nox1 inhibitor -1.
For O=C(Nc1ccccc1)Nc1ccc(Oc2cccc(C(F)(F)F)c2)nc1 the results were luminol inh ctr 0, NOTCH ag -1 and Nox1 inhibitor -23.
For Cc1ccc(C(=O)NNc2ncnc3cc(C(C)(C)C)sc23)cc1 the results were luminol inh ctr -2, NOTCH ag 0 and Nox1 inhibitor 73.
Screening S=c1[nH]nc(NCCc2ccc(Cl)cc2)s1 returned luminol inh ctr 2, NOTCH ag 0 and Nox1 inhibitor 40.
`CCn1c(=S)[nH]c2sc(C)c(C)c2c1=O` gave luminol inh ctr 90*, NOTCH ag 0 and Nox1 inhibitor -14.
Screening O=c1[nH]c2ccccc2c(=O)n1CCNc1cccc(Cl)c1 returned luminol inh ctr 0, NOTCH ag 0 and Nox1 inhibitor -57.
For Cc1c(C#N)c(=O)[nH]c2ccccc12 the results were luminol inh ctr 2, NOTCH ag 0 and Nox1 inhibitor -37.
Cc1cc2c(NC(=O)CSCC(=O)O)cccc2nn1 was read as luminol inh ctr 1, NOTCH ag 0 and Nox1 inhibitor -34.
For COc1cccc(C2CN=NC23Cc2ccccc2C3=O)c1 (centres undefined) the results were luminol inh ctr -1, NOTCH ag 0 and Nox1 inhibitor -28.
Screening COc1ccc(-c2nc(-c3cccc([N+](=O)[O-])c3)cs2)cc1 returned luminol inh ctr 2, NOTCH ag 3.3* and Nox1 inhibitor 0.
Cc1noc(C)c1C(=O)Nc1ccc(N2CCOCC2)nc1N1CCOCC1 was read as luminol inh ctr 4, NOTCH ag 0 and Nox1 inhibitor 78*.

Screening data (PubChem)
